The results in this text go back to PubChem BioAssay AID504861 (Broad Institute, 2011).

SMILES strings stand for the structures. In all, about 1,200 compounds went through this assay and about 290 (24%) were called active. Another 3% or so got no clear call; they are omitted.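 Rule for the calls: active = compounds lowering cell viability signal with fitted half-maximal concentration at most ten times their highest tested concentration; inconclusive = flat fit with 30 to 70% signal loss, or poor fit; inactive = the rest.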 Only a sample is shown. Measured potencies and affinities stand elsewhere.

This assay is described as follows: HEK293T cell viability reduction, dose response, cytotoxicity control for LMP1 NF-kB inhibitor project, CellTiter-Glo luminescence, cherry-picks (AID 504861). The settings on record: CellTiter-Glo ATP luminescence, 48 h; series mostly up to 26 µM. A general note: In ATP-based viability assays light output follows the ATP content of the culture.
As for `CCC(C)n1ncn(-c2ccc(N3CCN(c4ccc(OCC5COC(Cn6cncn6)(c6ccc(Cl)cc6Cl)O5)cc4)CC3)cc2)c1=O` (stereo not drawn), the compound was called inactive.
Consider `CC(=C/c1ccccc1)/C=N/n1c(-c2ccncc2)n[nH]c1=S`, for which the result was inactive.
In the case of `N/C(=N\OC(=O)c1cccc(Br)c1)c1ccccn1`, the compound was classed as inactive.
Regarding `Cc1ccnc(NC(=O)c2cccc(NC(=O)c3ccc(Cl)c(Cl)c3)c2)c1`, the result was inactive.
Consider `CCCc1c(C(=O)N/N=C(\C)c2ccccn2)nnn1-c1nonc1N`, for which the call was inactive.
On to `O=C(O)c1ccc(C=NN=C2c3ccccc3-c3ccccc32)cc1`, for which the call was inactive.
In the case of `Cc1ccc(CCNC(=O)CCc2nc3ccccc3[nH]2)cc1` it was “inactive”; in that of `CCn1c2ccccc2c2cc(/C=N/n3c(-c4cc(C)[nH]n4)n[nH]c3=S)ccc21`, “inactive”.
Consider `O=C(O)c1cn2c3c(ccc(Cl)c3c1=O)OCC2`, for which the compound was classed as inactive.
Regarding `S=c1[nH]nc(C2CCCCC2)n1/N=C/c1ccncc1`, the compound was classed as inactive.
In the case of `CCN(CC)S(=O)(=O)c1ccc(N=NC2=C(O)CCCC2=O)cc1`, the outcome was inactive.
In the case of `CCN(CC)S(=O)(=O)c1ccc(N/N=C/c2ccc(O)cc2O)nc1` it was “inactive”; in that of `COC(=O)C1=NNC(C(=O)OC)C1c1ccccc1` (stereo not drawn), “inactive”; in that of `COCCCNCC1C(Oc2ccc(Cl)cc2)C(=O)N1c1ccccc1C` (stereo not drawn), “inactive”.
`COc1ccc(C(=O)Nc2cc(C)c(NC(=O)c3ccccc3OC)cn2)cc1`: the compound was classed as inactive.
In the case of `COc1ccccc1-n1cc([C@@H]2C[C@H]3CN(c4ccccc4)C(=O)[C@]34CCCN24)cn1`, the compound was called inactive.
On to `COc1ccc2cc(C(N)=O)/c(=N\NC(=O)c3ccccc3)oc2c1`, for which the result was inactive.
In the case of `CCOC(=O)CNC(=O)CSc1nnc(NC(=O)c2ccc(C)cc2)s1` it was “inactive”; in that of `Nc1cc(=O)[nH]c(SCCSc2cc(Cl)ccc2Cl)n1`, “inactive”; in that of `O=C(Nc1ccc(N2CCOCC2)cc1)c1cn2ccccc2n1`, “inactive”.
In the case of `COc1cc(/C=C(\C#N)c2ccccn2)ccc1OCc1ccccc1Cl` it was “inactive”.
With `CN(C)CCN(Cc1ccc(Cl)cc1)c1ccccn1`, the call was inactive.
With `CCn1c2ccccc2c2cc(/C=N/n3c(C)nnc3C)ccc21`, the compound was classed as inactive.
In the case of `Cn1cccc1C(=O)OCC(=O)Nc1ccc2c(c1)OCO2` it was “inactive”.
In the case of `Cc1ccc2oc(C(=O)Nc3ccc(S(=O)(=O)Nc4onc(C)c4C)cc3)c(C)c2c1`, the outcome was inactive.
In the case of `O=C(CN1C(=O)c2ccccc2S1(=O)=O)c1ccc(F)c(F)c1` it was “inactive”; in that of `CC(=O)c1sc(NC(=O)C2COc3ccccc3O2)nc1C` (stereo not drawn), “inactive”; in that of `Cc1ccccc1NC(=O)CN1C(=O)S/C(=C\c2cccn2-c2cccc(C(=O)O)c2)C1=O`, “inactive”.
As for `O=C(O)/C=C/c1ccc2ccccc2n1`, the compound was called inactive.
As to `CCOC(=O)Nc1ccc2c(c1)N(C(=O)CN(C)C)c1ccccc1CC2`, the result was inactive.
As to `CCOCCCNC(=O)CN1C(=O)/C(=C\c2ccc(C)cc2)Sc2ccccc21`, the outcome was inactive.
In the case of `CCN(c1ccccc1)S(=O)(=O)c1ccc(Cl)c(NC(=O)Nc2ccc(Cl)cc2C#N)c1` it was “inactive”; in that of `COc1ccc(-c2csc3ncnc(NCCO)c23)cc1`, “inactive”.
Consider `COC(=O)c1cc2n(n1)CCN(Cc1ccccc1Cl)C2=O`, for which the outcome was inactive.
For `CC1CN(c2cc(=O)n(-c3ccccc3)c(=O)[nH]2)CC(C)O1` (stereo not drawn), the compound was called inactive.
In the case of `CCc1cc2c(Sc3nc4ccccc4s3)ncnc2s1` it was “inactive”.
Regarding `Cc1nn(-c2ccccc2)c(Cl)c1C(=O)N1CCN(c2ncnc3c2cnn3-c2ccccc2)CC1`, the call was inactive.
As to `CC1(C)Cc2c(ccc3ccccc23)/C(=C/C(=O)N2CCCCC2)N1`, the compound was called inactive.
As to `COc1ccc(NC(=O)NCCN2CCc3ccccc3C2)cc1`, the compound was called inactive.
As for `COc1ccc2cc(-c3cc(C(=O)O)c4ccccc4n3)ccc2c1`, the outcome was inactive.
Turning to `Cc1cc2cc(CN(Cc3ccco3)S(=O)(=O)c3c(C)ccc4nsnc34)c(=O)[nH]c2cc1C`, the call was inactive.
In the case of `CCCN(CC)c1ncnc2[nH]ncc12` it was “inactive”; in that of `COc1ccc(/C=N/Nc2cc(OC)ncn2)cc1`, “inactive”; in that of `CN(C)c1ccc(C=Cc2ccnc3c(O)cccc23)cc1`, “inactive”.
For the compound `COc1ccc(CC(C)NCC(O)c2ccc(O)c(NC=O)c2)cc1` (stereo not drawn), the call was inactive.
In the case of `COc1ccc(-n2c(SCC(=O)Nc3ccc4c(c3)OCO4)nc3c(c2=O)SCC3)cc1`, the result was inactive.
In the case of `CCOCCCn1cnc2c3cc(F)ccc3n(C)c2c1=O` it was “inactive”.
On to `CC(C)(C)n1nc(-c2ccc(Cl)cc2)c2c(N)ncnc21`, for which the result was inactive.
In the case of `CCc1ccc(/C=C2\SC(=S)N(CCCC(=O)NC3=NCCS3)C2=O)cc1` it was “inactive”.
With `CCOc1cc(/C=C2/C(=N)N3N=C(CC)SC3=NC2=O)ccc1OC(=O)c1ccco1`, the call was inactive.
As to `COc1ccc(-c2cc(C(=O)N3CCCC3)no2)cc1`, the call was inactive.
In the case of `O=Cc1ccc(-c2cccs2)s1` it was “inactive”; in that of `COC(=O)c1ccc(CSc2nc3c(c(=O)n2-c2ccc(C)cc2)SCC3)o1`, “inactive”; in that of `Cc1ccc(-n2cc(C(=O)c3ccccc3O)cn2)cc1`, “inactive”.
On to `COc1ccc(C(=O)N=c2nc3ccccn3s2)cc1`, for which the call was inactive.
For `CC(=O)c1cc(C(=O)Nc2ccc(C(=O)O)cc2)oc1C`, the compound was called inactive.
Regarding `COc1ccc(NC(=O)/C(C#N)=C/c2cc(C)n(-c3ccc(N4CCOCC4)c([N+](=O)[O-])c3)c2C)cc1`, the compound was called inactive.
On to `CCOC(=O)c1c(CSc2nc(C)cc(C)c2C#N)n(C)c2cc(Br)c(OC(C)=O)cc12`, for which the result was inactive.
`Cc1nc(SCC(=O)c2cccc([N+](=O)[O-])c2)n[nH]1`: the compound was called inactive.
In the case of `CCOc1ccc(Nc2ncnc3ccc([N+](=O)[O-])cc23)cc1`, the result was inactive.
In the case of `CC(NC(=O)CNC(=O)OCc1ccccc1)C(=O)N1CC(O)CC1C(=O)OCc1ccccc1` (stereo not drawn) it was “inactive”; in that of `CC(C)(C)OC(=O)N1Cc2ccccc2C[C@H]1C(=O)NCC(=O)Nc1ccc2c(c1)OCCO2`, “inactive”; in that of `COc1ccc(-n2cnc3c(cnn3CCC#N)c2=N)cc1`, “inactive”.
In the case of `Cc1ccn2c(c1)nc(=S)n2C(=O)c1ccccc1` it was “inactive”.
Consider `COc1ccc(NC(=O)c2cc3c(CO)cnc(C)c3oc2=Nc2cccc(F)c2)c(OC)c1`, for which the result was inactive.
`N#Cc1c(Nc2ccccc2)sc(C(=O)c2ccc(F)cc2)c1N`: the compound was called inactive.
Regarding `C=CCn1c(SCc2csc(C)n2)nc2sc3c(c2c1=O)CCCC3`, the compound was called inactive.
As for `CCn1c2ccccc2c2cc(/C=N/n3cn[nH]c3=S)ccc21`, the compound was called inactive.
As for `O=C1CC(c2cccs2)Cc2nc(NC(=O)C3CC3)ncc21` (stereo not drawn), the compound was called inactive.
On to `CC(=O)O[C@]1(C(C)=O)CC[C@H]2[C@@H]3C=C(C)C4=CC(=O)CC[C@@H]4[C@H]3CC[C@@]21C`, for which the call was inactive.
In the case of `Cc1ccc(-c2cc(C(=O)N/N=C/C=C/c3ccco3)c3ccccc3n2)cc1C` it was “inactive”.
In the case of `Cc1ccc(C(=O)NCC(=O)N(C)Cc2cccc(F)c2)s1`, the outcome was inactive.
As to `Cn1cccc1/C=N/n1c(-c2ccc(Cl)cc2Cl)n[nH]c1=S`, the call was inactive.
In the case of `O=C(Nc1cccc(C(=O)O)c1)Nc1ccccc1Cl` it was “inactive”; in that of `CCn1nnc2cc(C(=O)NCCc3ccccc3F)ccc21`, “inactive”.
On to `O=C(NCCc1cn2ccccc2n1)C1CCCCC1`, for which the result was inactive.
Regarding `Cc1ccc(C)c(Cn2c(O)c(N=NC(=S)Nc3ccccc3F)c3ccccc32)c1`, the outcome was inactive.
For `N#CC1=C(N)C(C#N)(C#N)C(c2cccnc2)C2CC(c3ccccc3)CC=C12` (stereo not drawn), the call was inactive.
In the case of `Cc1nc(C)n(C(C)CNC(=O)c2ccco2)n1` (stereo not drawn) it was “inactive”.
Consider `O=C(O)c1ccccc1Nc1cccc(OCc2ccc3ccccc3n2)c1`, for which the compound was called inactive.
Turning to `CCCC(=O)NCCCc1nc2ccccc2n1C`, the call was inactive.
In the case of `O=C(O)c1cc(=O)c2c(OCC(O)COc3cccc4oc(C(=O)O)cc(=O)c34)cccc2o1` it was “inactive”; in that of `COc1ccc(-n2c(C)c([N+](=O)[O-])c3ccc(O)c(CN(C)C)c32)cc1`, “inactive”; in that of `COc1ccc(Cl)cc1NC(=O)CN(C)S(=O)(=O)c1cccs1`, “inactive”.
Regarding `OCCN(CCO)CC(O)COCCC12CC3CC(CC(C3)C1)C2` (stereo not drawn), the call was inactive.
`O=C(Nc1ccc2c(c1)nc1n2CCSC1)c1ccco1`: the call was inactive.
Turning to `CCn1c(/C=C/c2ccc([N+](=O)[O-])o2)nc2ccccc2c1=O`, the compound was called inactive.
`Cc1ccc(/C=C/c2nc3ccccc3c(=O)[nH]2)cc1`: the outcome was inactive.
In the case of `COc1ccccc1-c1ccccc1C1=CC(=O)CC(C)(C)C1=O`, the outcome was inactive.
As for `COc1ccc(/C=C2\N=C(C)OC2=O)cc1[N+](=O)[O-]`, the compound was classed as inactive.
For `Brc1cccc(-c2cnco2)c1`, the result was inactive.
Consider `O=c1[nH]c(=O)n([C@H]2C[C@H](O)[C@@H](CO)O2)cc1C(F)(F)F`, for which the compound was called inactive.
In the case of `O=c1c2c(nc3c(-c4cccc(Br)c4)c[nH]n13)CCCC2`, the call was inactive.
For `CC(C)C(=O)Nc1ccc(C(=O)N/N=C/c2cc(Br)cc(Br)c2O)cc1`, the outcome was inactive.
Consider `Clc1ccc(-c2cn3nc4c(nc3n2)CCCC4)cc1`, for which the compound was classed as inactive.
Turning to `COc1ccc(NC(=O)C2CCCN(S(=O)(=O)c3cccc4nonc34)C2)c(OC)c1` (stereo not drawn), the result was inactive.
`CC(=O)Nc1ccc(C=NNc2nnc(NN=Cc3ccc(NC(C)=O)cc3)c3ccccc23)cc1`: the outcome was inactive.
In the case of `COc1ccc(N2C(=O)CC(Sc3nnc(-c4ccccc4)o3)C2=O)cc1` (stereo not drawn) it was “inactive”; in that of `Cc1cccc(NC(=O)Nc2c(C)n(C)n(-c3ccccc3)c2=O)c1C`, “inactive”.
As to `Cc1c(C=O)c2ccccn2c1C(=O)c1ccccc1Cl`, the compound was called inactive.
For the compound `Clc1ccc2nc(-c3ccc4c(c3)OCO4)cn2c1`, the result was inactive.
As for `COC(=O)c1ccc2nc(-c3ccc4c(c3)OCO4)cn2c1`, the call was inactive.
With `Cc1c(/C(O)=C2/C(=O)C(=O)N(CCN3CCOCC3)C2c2ccccn2)cnn1-c1ccccc1` (stereo not drawn), the result was inactive.
As for `CCc1cc(=O)oc2c(CNCc3c(F)cccc3Cl)c(O)ccc12`, the compound was called inactive.
On to `COc1ccccc1C(=O)NC(=O)CSc1nnc(N)s1`, for which the result was inactive.
Regarding `CS(=O)(=O)c1ccc(Sc2nc3ccccc3s2)c([N+](=O)[O-])c1`, the call was inactive.
`COc1ccc(-c2nc(CS(=O)CC(=O)NCc3ccc(Cl)cc3)c(C)o2)cc1` (stereo not drawn): the outcome was inactive.
With `COc1ccc(S(=O)(=O)NCCc2csc(-c3cccnc3)n2)cc1`, the compound was classed as inactive.
